Among the data in the supplement of paper PMC6555819 are PBM binding z-score values, retold here.

What all share (assay): PBM binding z-score (relative to random genomic background probes); higher = stronger binding; sequences stand for … in GC…GCGATTGACAGCGTAGAATGAAGG
The test system of assay [1] is PPARg:RXRa DBDmut IVT, anti-RXR (DBD mutation: RXRa K156A/R161A, NR concentration 270 nM, RXRa partner concentration 90 nM). The essentials: (§1)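 On custom Agilent 4×180K arrays, double-stranded probes with 34-nt variable regions carried direct-repeat seeds, single-nucleotide variants, half-site ablations or random human genomic background. Ligand-free nuclear receptor dimers were applied for 1 h, and binding was read with antibodies against each partner (one per run). Binding z-scores come from regression-normalized fluorescence, with the random background probes as reference.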

Assay [2] has as its system PPARg:RXRa IVT, anti-PPARg (NR concentration 270 nM, RXRa partner concentration 90 nM). The essentials:
as §1

Assay [3] concerns PPARg DBDmut:RXRa IVT, anti-PPARg (DBD mutation: PPARg1 K132A/R137A, NR concentration 270 nM, RXRa partner concentration 90 nM). In short, it runs like this: as §1
Assay [4] relates to PPARg DBDmut IVT, anti-PPARg (DBD mutation: PPARg1 K132A/R137A, NR concentration 270 nM). In short, it runs like this:
as §1

In assay [5] the test system is PPARg homodimer (NR concentration 180 nM). In short, it runs like this: as §1
Assay [6] has as its system PXR:RXRa (NR concentration 270 nM, RXRa partner concentration 90 nM). In short, it runs like this:
as §1

Assay [7] deals with PXR homodimer (NR concentration 270 nM). In short, it runs like this:
as §1

For assay [8], the system named is RARa:RXR (NR concentration 270 nM, RXRa partner concentration 90 nM). In short, it runs like this:
as §1

The test system of assay [9] is RARa homodimer (NR concentration 270 nM). The essentials: as §1
The subject of assay [10] is RARb:RXRa (NR concentration 270 nM, RXRa partner concentration 90 nM). In short, it runs like this:
as §1

In assay [11] the test system is RARb homodimer (NR concentration 270 nM). In short, it runs like this:
as §1

For assay [12], the system named is RARg:RXRa (NR concentration 270 nM, RXRa partner concentration 90 nM). In short, it runs like this:
as §1

Assay [13] deals with RARg homodimer (NR concentration 270 nM). In short, it runs like this:
as §1

For assay [14], the system named is RXRa DBDmut IVT, anti-RXR (DBD mutation: RXRa K156A/R161A, NR concentration 90 nM). The essentials:
as §1

Assay [15] has as its system RXRa homodimer (NR concentration 180 nM). The essentials: as §1
The test system of assay [16] is THRa:RXRa (NR concentration 90 nM, RXRa partner concentration 90 nM). In short, it runs like this:
as §1

The subject of assay [17] is THRa homodimer (NR concentration 90 nM). The essentials:
as §1

Assay [18] deals with VDR homodimer (NR concentration 270 nM). In short, it runs like this: as §1

On to CCTTACGGGTCAAGGATATAGCACGGGTGGTACG, for which the PBM binding z-score in [1] is 1.81; in assay [2], 3.02; in [3] it was 0.42; in [4], -0.469; in assay [5] it was 1.43; in assay [6] it was 2.54. Moreover, the PBM binding z-score in assay [7] amounted to 0.0549; in [8], 3.44; in assay [9], 0.583; in [10] it was 3.88; in assay [11], 3.04; in assay [12], 4.53. The PBM binding z-score came out at 4.5 in assay [13]; 0.465 in [14]; 4.68 in [15]; 2.38 in assay [16]; 0.293 in assay [17]; 0.886 in assay [18].

For TCTAACAGGCCAGAGGGTCACTCAAGAGGTACGG, the PBM binding z-score in assay [1] is 1.73; in assay [2], 0.466; in assay [3], -0.318; in assay [4] it was -0.0122; in assay [5], 1.11; in assay [6], 1.86. The PBM binding z-score was -0.0848 in assay [7]; 2.6 in [8]; -0.0287 in [9]; 2.27 in assay [10]; 3.05 in assay [11]; 2.78 in [12]. Besides, the PBM binding z-score in assay [13] is 2.14; in [14], 1; in [15] it was 2.88; in [16] it was 1.71; in [17], -0.107; in [18], 0.997.

For CCTACTGGGCCAAGGTCATGGATCAGTCAAAGCA, the PBM binding z-score in assay [1] was 3.36; in assay [2], 4.9; in assay [3], -0.856; in [4], -0.00696; in [5] it was 0.941; in assay [6] it was 3.26. The PBM binding z-score came to 0.388 in [7]; 3.81 in assay [8]; 0.247 in [9]; 3.53 in assay [10]; 3.54 in [11]; 4.16 in assay [12]. Moreover, the PBM binding z-score in assay [13] was 3.48; in assay [14] it was -0.0426; in assay [15], 3.95; in assay [16], 3.71; in [17], 2.5; in [18], 1.68.

With CCTATTGGGCCACGAAAGGTCATTGATTCAGTGA, the PBM binding z-score was 4.26 in [1]; 4.09 in [2]; 0.172 in [3]; -0.271 in assay [4]; 5.52 in assay [5]; 5.82 in assay [6]. For the same sequence, the PBM binding z-score in [7] worked out at 1.47; in [8], 5.93; in [9] it was 2.11; in [10] it was 4.13; in [11], 4.4; in [12] it was 4.95. Moreover, the PBM binding z-score in [13] is 4.66; in assay [14] it was 0.751; in [15] it was 5.29; in assay [16] it was 4.08; in assay [17] it was 0.834; in [18] it was 2.26.

For TGTCAAAGTTCAAAGGTAACGTTAGTATCCACAC, the PBM binding z-score in [1] was 0.507; in assay [2], 4.64; in assay [3], 0.572; in assay [4] it was 1.49; in [5], 2.93; in assay [6], 5.67. Further, the PBM binding z-score turned out to be 4.38 in [7]; 6.71 in [8]; 1.65 in assay [9]; 5.29 in [10]; 4.11 in [11]; 6.39 in [12]. The PBM binding z-score in assay [13] is 6.13; in assay [14] it was 4.32; in [15], 7.81; in [16], 3.18; in [17], -0.0671; in [18], 3.97.

Consider CAAACTAGGTCACGAAAGGTCGAAGTCGAATGAC, for which the PBM binding z-score came out at 8.79 in assay [1]; 9.21 in assay [2]; 6.19 in assay [3]; 3.15 in [4]; 3.9 in assay [5]; 5.95 in [6]. Also, the PBM binding z-score in assay [7] was 1; in [8], 5.45; in [9], 1.66; in assay [10] it was 4.86; in assay [11] it was 5; in assay [12] it was 6.14. The PBM binding z-score in assay [13] was 6.69; in [14] it was 2.17; in assay [15], 5.66; in assay [16], 4.65; in assay [17], 1.9; in [18], 2.3.

In the case of GCTAGTTGGTCAGTAACAGGTCACACACCGGTCG, the PBM binding z-score in assay [1] is 0.713; in assay [2], 1.57; in assay [3] it was -0.131; in assay [4] it was 0.285; in assay [5], 1.45; in assay [6] it was 1.85. The PBM binding z-score is 0.169 in assay [7]; 2.32 in [8]; 1.15 in [9]; 2.24 in assay [10]; 3.38 in assay [11]; 2.86 in assay [12]. Also, the PBM binding z-score in [13] was found to be 2.06; in [14] it was 0.0356; in assay [15], 2.11; in assay [16] it was 2.13; in assay [17], 1.06; in assay [18], 0.753.
